Data: PubChem BioAssay (NCATS)
Inconclusive results are not listed. Calls of active or inactive are those of the source. The call rests on the fitted dose curve; in most records, active means well fitted inhibition curve with a large enough effect; inconclusive means small, poorly fitted or top-dose-only effect; inactive means flat fitted curve, though single readings scatter.

Key:
Assay in all cases: qHTS profiling for inhibitors of Plasmodium falciparum proliferation (AID 504749); further: nearly all actives have a fitted effect of over 60% in size
AA1029 = details: P. falciparum in erythrocytes, SYBR Green DNA, 72 h; series mostly up to 28.7 µM
Method in brief: (§1)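 SYBR Green fluorescence (ex 485 nm, em 535 nm) reports parasite DNA after 72 h compound exposure of infected red cells at 0.3% parasitemia, 2.5% hematocrit; signal normalized to 0.29 uM artemisinin and vehicle wells.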

ATS95 = details: P. falciparum in erythrocytes, SYBR Green DNA, 72 h; series mostly up to 28.7 µM
Method in brief: as §1

C2A = details: P. falciparum in erythrocytes, SYBR Green DNA, 72 h; series mostly up to 28.7 µM
Method in brief: as §1

CP215 = details: P. falciparum in erythrocytes, SYBR Green DNA, 72 h; series mostly up to 28.7 µM
Method in brief: as §1

CP217 = details: P. falciparum in erythrocytes, SYBR Green DNA, 72 h; series mostly up to 28.7 µM
Method in brief: as §1

CP238 = details: P. falciparum in erythrocytes, SYBR Green DNA, 72 h; series mostly up to 28.7 µM
Method in brief: as §1

CP250 = details: P. falciparum in erythrocytes, SYBR Green DNA, 72 h; series mostly up to 12.8 µM
Method in brief: as §1

CP252 = details: P. falciparum in erythrocytes, SYBR Green DNA, 72 h; series mostly up to 12.8 µM
Method in brief: as §1

CP265 = details: P. falciparum in erythrocytes, SYBR Green DNA, 72 h; series mostly up to 12.8 µM
Method in brief: as §1

CP266 = details: P. falciparum in erythrocytes, SYBR Green DNA, 72 h; series mostly up to 12.8 µM
Method in brief: as §1

CP269 = details: P. falciparum in erythrocytes, SYBR Green DNA, 72 h; series mostly up to 28.7 µM
Method in brief: as §1

CP325 = details: P. falciparum in erythrocytes, SYBR Green DNA, 72 h; series mostly up to 28.7 µM
Method in brief: as §1

CP329 = details: P. falciparum in erythrocytes, SYBR Green DNA, 72 h; series mostly up to 28.7 µM
Method in brief: as §1

DIV14 = details: P. falciparum in erythrocytes, SYBR Green DNA, 72 h; series mostly up to 28.7 µM
Method in brief: as §1

DIV17 = details: P. falciparum in erythrocytes, SYBR Green DNA, 72 h; series mostly up to 28.7 µM
Method in brief: as §1

N140 = details: P. falciparum in erythrocytes, SYBR Green DNA, 72 h; series mostly up to 28.7 µM
Method in brief: as §1

P93_24 = details: P. falciparum in erythrocytes, SYBR Green DNA, 72 h; series mostly up to 28.7 µM
Method in brief: as §1

PAD = details: P. falciparum in erythrocytes, SYBR Green DNA, 72 h; series mostly up to 28.7 µM
Method in brief: as §1

PC26 = details: P. falciparum in erythrocytes, SYBR Green DNA, 72 h; series mostly up to 28.7 µM
Method in brief: as §1

SC27B = details: P. falciparum in erythrocytes, SYBR Green DNA, 72 h; series mostly up to 28.7 µM
Method in brief: as §1

Measured: Potency

CC(C)(O)C1C2OC(=O)C1[C@]1(O)C[C@H]3O[C@]34C(=O)O[C@H]2[C@]14C (stereo not given in full) (tested in a mixture with another compound)
inactive: all assays above

Oc1ccc2c3c1O[C@H]1[C@@H](O)CC[C@@]4(O)C(C2)N(CC2CCC2)CCC314 (stereo not given in full)
inactive: all assays above

CCCC[N+]1(C)C2CC(OC(=O)C(CO)c3ccccc3)CC1C1OC12 (stereo not given)
inactive: all assays above
